Test results as given in PubChem BioAssay (NCI).
About 83,000 compounds went through this panel and 20% of them were active in at least one assay; those are over-represented in the sample as a whole.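 Single-dose data. Exposure time 48 hours. Values below 10 considered active.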 Calls of active or inactive are those of the source.

Legend:
Test in all cases: NCI-60 one-dose screen, 48 h (100 = growth as untreated, 0 = no growth, -100 = all killed)
Settings in all cases: 10 µM unless noted
NCI-H23 lung = test system: NCI-H23 lung
NCI-H226 lung = test system: NCI-H226 lung
NCI-H322M lung = test system: NCI-H322M lung
HOP-62 NSCLC = test system: HOP-62 NSCLC
NCI-H460 lung = test system: NCI-H460 lung
HOP-92 NSCLC = test system: HOP-92 NSCLC
NCI-H522 lung = test system: NCI-H522 lung
A549/ATCC NSCLC = test system: A549/ATCC NSCLC
786-0 renal = test system: 786-0 renal
COLO 205 colon = test system: COLO 205 colon

Measured: growth

O=C1C=C(c2ccccc2)C(O)(c2ccccc2)C1 (stereo not given)
inactive: NCI-H23 lung 99.1% | NCI-H226 lung 101% | NCI-H322M lung 106% | HOP-62 NSCLC 101% | NCI-H460 lung 110% | HOP-92 NSCLC 163% | NCI-H522 lung 94% | A549/ATCC NSCLC 93.4% | 786-0 renal 99.1% | COLO 205 colon 104%

O=C(O)c1c[nH]c2ccccc2c1=O
inactive: NCI-H23 lung 96.5% | NCI-H226 lung 105% | NCI-H322M lung 94% | HOP-62 NSCLC 94.9% | NCI-H460 lung 105% | HOP-92 NSCLC 87% | NCI-H522 lung 93.1% | A549/ATCC NSCLC 104% | 786-0 renal 97.8% | COLO 205 colon 95.3%

C=C1SC(=Nc2c(C)cccc2C)N(c2nc(Cl)nc(Cl)n2)C12CCCCC2
inactive: NCI-H23 lung 103% | NCI-H226 lung 104% | NCI-H322M lung 85.4% | HOP-62 NSCLC 105% | NCI-H460 lung 110% | HOP-92 NSCLC 105% | NCI-H522 lung 82.9% | A549/ATCC NSCLC 96.2% | 786-0 renal 99.9% | COLO 205 colon 109%

Cc1ccc(N)c(S(=O)(=O)O)c1
inactive: NCI-H23 lung 98.6% | NCI-H226 lung 103% | NCI-H322M lung 93.8% | HOP-62 NSCLC 85.8% | NCI-H460 lung 104% | HOP-92 NSCLC 112% | NCI-H522 lung 156% | A549/ATCC NSCLC 125% | 786-0 renal 101% | COLO 205 colon 106%

O=C1C=C[C@H](O)[C@@]2(CO)O[C@@H]12
inactive: NCI-H23 lung 93.1% | NCI-H226 lung 71.3% | NCI-H322M lung 114% | HOP-62 NSCLC 126% | NCI-H460 lung 121% | HOP-92 NSCLC 64.6% | A549/ATCC NSCLC 144% | 786-0 renal 102%
active: NCI-H522 lung -60.6% | COLO 205 colon 3.59%

COCC(N)=O
inactive: NCI-H23 lung 103% | NCI-H226 lung 99% | NCI-H322M lung 100% | HOP-62 NSCLC 95% | NCI-H460 lung 108% | HOP-92 NSCLC 94.5% | NCI-H522 lung 100% | A549/ATCC NSCLC 104% | 786-0 renal 92% | COLO 205 colon 111%
